Laboratory results from PubChem BioAssay (NCATS).
Values joined by “and” are separate entries in the source; they are usually repeats but may differ in a detail not shown here. Identical values can stand only once. Inconclusive results are not listed. Active and inactive are the calls of the source. Unless noted, calls come from the whole dose curve; as a rule, active = well fitted curve in the direction sought with a large enough effect; inconclusive = small, poorly fitted or top-dose-only effect, or another doubt; inactive = no such curve, though single readings can be large; an effect the other way counts as inactive or inconclusive.

How the values were obtained:
[1] = Cell Viability - Mesenchymal (AID 546);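 note: cells exposed to compound for 40 hours before reading; 0% = DMSO only and -100% = 100 µM tamoxifen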
Summary of the method: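 CellTiter-Glo luminescence (intracellular ATP, 20 min room temperature) after 40 hr compound exposure at 37 °C of 1000 glomerulus-derived human kidney mesenchymal cells/well; AC50 values obtained by fitting qHTS concentration-response data to the Hill equation.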

[2] = Cellular Toxicity (caspase-3) HepG2 (AID 654);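 note: cells exposed to compound for 16 hours before reading; 0% = DMSO alone and 100% = caspase signal from 100 µM tamoxifen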
Summary of the method: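 Caspase 3/7 activation is measured as a luminescence increase (aminoluciferin substrate) after 16 h compound exposure of human hepatocarcinoma HepG2 cells. AC50 values are Hill fits, scaled between DMSO baseline and 100 uM tamoxifen stimulation.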

[3] = Cellular Toxicity (caspase-3) Jurkat (AID 655);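 note: cells exposed to compound for 16 h at 37 °C before reading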
Summary of the method: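 qHTS in human Jurkat T-cell leukemia line: 16 hr compound treatment at 37 °C, caspase-3/7 activity measured by Caspase-Glo luminescence. AC50 derived from Hill equation.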

[4] = Cellular Toxicity (caspase-3) HUV-EC-C (AID 656);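 note: 0% = DMSO basal and 100% = 100 µM tamoxifen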
Summary of the method: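 Concentration-dependent caspase 3/7 induction was assessed in HUV-EC-C cells exposed for 16 hours. Data scaled between DMSO and tamoxifen (100 uM) controls.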

[5] = Cellular Toxicity (caspase-3) SHSY5Y (AID 657);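 note: cells exposed to compound for 16 hours at 37 °C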
Summary of the method: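 Readout: caspase-cleaved peptide-aminoluciferin substrate driving luciferase light in SH-SY5Y neuroblastoma cells after 16 h treatment. Response normalized to DMSO and 10 uM staurosporine controls.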

[6] = Cellular Toxicity (caspase-3) BJ (AID 658); conditions: Potency: caspase-3 activation;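 note: 0% = DMSO basal and 100% = 10 µM staurosporine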
Summary of the method: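 Caspase-Glo 3/7 luminescence, read 1 hr after reagent at room temperature, in normal BJ fibroblasts exposed 16 hours at 37 °C. AC50 values from Hill-equation concentration-response, scaled between DMSO basal and 10 uM staurosporine as 100%.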

[7] = Cellular Toxicity (caspase-3) MRC-5 (AID 659); conditions: Potency: caspase-3 activation;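 note: 0% = DMSO basal and 100% = 10 µM staurosporine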
Summary of the method: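 Luminescent Caspase-Glo 3/7 read-out (1 h, room temperature) after a 16 h, 37 °C compound exposure of MRC-5 lung fibroblasts at 1500 cells/well. Concentration-response AC50 from Hill equation; 0% DMSO, 100% 10 uM staurosporine.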

[8] = Cellular Toxicity (caspase-3) Mesangial (AID 660);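 note: combined caspase 3 and 7 activity read by Caspase-Glo luminescence; cells exposed to compound for 16 h before the caspase read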
Summary of the method: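 Caspase 3/7 activation measured by Caspase-Glo 3/7 luminescence (20 min, room temperature) following 16 h exposure of mesangial cells (1000/well); AC50 from Hill-equation fit, normalized to DMSO and 100 uM tamoxifen.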

[9] = Cellular Toxicity (caspase-3) SK-N-SH (AID 661); conditions: SK-N-SH caspase-3 activation, qHTS; caspase-3 activation: at 91.7 µM (top of the series), DMSO as zero, staurosporine as full;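 note: 0% = DMSO basal and 100% = 10 µM staurosporine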
Summary of the method: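 Caspase 3/7 activation was read by luminogenic substrate cleavage after 16 hour treatment of SK-N-SH cells. Signal was scaled between DMSO and 10 uM staurosporine, and concentration-response data were fitted with the Hill equation for AC50.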

[10] = Cellular Toxicity (caspase-3) H-4-II-E (AID 663);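 note: cells exposed to compound for 16 hr before readout; 0% = DMSO basal and 100% = 100 µM tamoxifen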
Summary of the method: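 Caspase 3/7 activation measured by luminescent aminoluciferin substrate cleavage after 16 hr compound treatment of H-4-II-E cells in complete medium. Increase normalized between DMSO (basal) and 100 uM tamoxifen (100%); Hill-equation AC50 from concentration-response.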

[11] = Cellular Toxicity (caspase-3) Hek293 (AID 664);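 note: cells exposed to compound for 16 h at 37 °C before readout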
Summary of the method: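 Concentration-response qHTS: caspase 3/7 activation measured by luminescent aminoluciferin substrate cleavage after 16 h compound exposure of Hek 293 cells. AC50 from Hill equation, with DMSO as basal and 100 uM tamoxifen as 100%.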

[12] = Cellular Toxicity (caspase-3) N2a (AID 665);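 note: compound exposure lasted 16 h at 37 °C before readout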
Summary of the method: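 Caspase-3/7 activation measured as luminescence from Caspase-Glo reagent (1 h, room temperature) after 16 h compound exposure of mouse N2a cells. AC50 values from Hill-equation concentration-response, scaled between DMSO and 10 uM staurosporine.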

[13] = Cellular Toxicity (caspase-3) Renal Proximal Tubule (AID 667); conditions: renal proximal tubule cells; at 91.7 µM (top of the series) unless noted;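 note: cells exposed to compound for 16 hours at 37 °C before detection; 0% = DMSO basal and 100% = 10 µM staurosporine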
Summary of the method: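 Caspase-Glo 3/7 read-out, rat primary kidney proximal tubule cells. Compound exposure 16 h, 37 °C; detection after 1 h at RT. Activity scaled to DMSO and 10 uM staurosporine.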

[14] = biological target: Cytochrome P450 3A4 (Homo sapiens) (UniProt P08684); experiment: qHTS Assay for Inhibitors and Substrates of Cytochrome P450 3A4 (AID 884); note: % is set by controls: 0 for no effect and ±100 for the full control effect; nearly all actives have a fitted effect of over 50% in size
Cytochrome P450 3A4 (Homo sapiens), sequence (P08684 whole entry, looked up): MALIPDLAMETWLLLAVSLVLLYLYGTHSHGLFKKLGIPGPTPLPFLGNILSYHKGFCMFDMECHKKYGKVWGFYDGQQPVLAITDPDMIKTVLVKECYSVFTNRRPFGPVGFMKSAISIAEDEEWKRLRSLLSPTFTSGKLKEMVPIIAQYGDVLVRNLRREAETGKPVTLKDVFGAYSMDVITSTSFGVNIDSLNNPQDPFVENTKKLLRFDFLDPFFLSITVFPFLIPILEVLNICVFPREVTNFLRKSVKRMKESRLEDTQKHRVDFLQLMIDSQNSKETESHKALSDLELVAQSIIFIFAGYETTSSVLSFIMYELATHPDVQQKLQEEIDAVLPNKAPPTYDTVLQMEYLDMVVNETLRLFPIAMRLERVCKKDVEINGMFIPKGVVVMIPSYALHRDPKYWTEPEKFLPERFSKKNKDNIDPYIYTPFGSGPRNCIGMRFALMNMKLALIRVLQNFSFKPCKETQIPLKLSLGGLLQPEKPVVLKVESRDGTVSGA
Summary of the method: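 Luminescent readout of luciferin produced by CYP3A4 (20 nM) dealkylation of Luciferin-PPXE, 25 uM (its KM). NADPH-driven reaction ran 60 min at RT after 10 min compound preincubation; data scaled to 57 uM ketoconazole as 100% inhibition.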

[15] = biological target: 3',5'-cyclic-AMP phosphodiesterase 4B (Homo sapiens) (UniProt Q07343); experiment: qHTS Assay for Inhibitors of PDE-IV (AID 607; active = well fitted activation curve with a large enough effect in the main read-out, with a control signal flat, not every such curve was filed as active; note: % of control where 0% means no effect)
3',5'-cyclic-AMP phosphodiesterase 4B (Homo sapiens), sequence (Q07343 whole entry, looked up): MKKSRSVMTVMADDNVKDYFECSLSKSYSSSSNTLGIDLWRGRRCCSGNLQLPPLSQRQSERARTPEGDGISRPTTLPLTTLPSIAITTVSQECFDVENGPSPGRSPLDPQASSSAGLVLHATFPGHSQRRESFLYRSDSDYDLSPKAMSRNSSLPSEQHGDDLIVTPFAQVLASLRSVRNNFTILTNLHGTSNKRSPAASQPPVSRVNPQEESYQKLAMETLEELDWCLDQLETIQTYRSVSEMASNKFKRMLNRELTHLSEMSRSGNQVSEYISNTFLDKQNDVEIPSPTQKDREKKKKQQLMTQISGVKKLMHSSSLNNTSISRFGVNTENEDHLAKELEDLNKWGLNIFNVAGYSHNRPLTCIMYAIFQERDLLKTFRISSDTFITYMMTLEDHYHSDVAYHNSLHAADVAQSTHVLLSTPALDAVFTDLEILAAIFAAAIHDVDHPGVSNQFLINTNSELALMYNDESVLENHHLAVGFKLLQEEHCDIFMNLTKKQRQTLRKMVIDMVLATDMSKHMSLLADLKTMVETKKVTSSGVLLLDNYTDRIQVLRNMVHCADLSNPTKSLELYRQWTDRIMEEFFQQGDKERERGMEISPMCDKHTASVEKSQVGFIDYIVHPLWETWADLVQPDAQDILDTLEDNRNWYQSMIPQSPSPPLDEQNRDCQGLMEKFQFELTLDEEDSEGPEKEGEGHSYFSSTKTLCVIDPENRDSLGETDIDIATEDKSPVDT
Summary of the method: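 Live HEK293 cells with a modified cyclic nucleotide-gated (CNG) channel report intracellular cAMP via membrane-potential dye fluorescence (ex 535/em 590 nm). Endogenous PDE-IV was targeted. Compounds were tested at up to 22.9 uM final; RO 20-1724 100 uM served as control.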

[16] = biological target: Cytochrome P450 3A4 (Homo sapiens) (UniProt P08684); experiment: qHTS Assay for Activators of Cytochrome P450 3A4 (AID 885); note: nearly all actives have a fitted effect of over 65% in size
Summary of the method: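 Using 20nM recombinant human CYP3A4 in potassium phosphate (200mM), substrate Luciferin-PPXE at 25uM, luminescent luciferin detection followed a 60-min RT NADPH reaction; data scaled to 57 uM ketoconazole.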

ClC=C(Cl)Cl
inactive: Potency [1] | outcome [2] | Potency [3] | outcome [4] | outcome [5] | Potency [6] | Potency [7] | outcome [8] | Potency [9] | outcome [10] | outcome [11] | outcome [12] | caspase-3 activation [13] -7.81% [at 91.7 µM, primary cells freshly taken from rat, solvent-only wells 0%, staurosporine 100%] | Potency [14]

ClCC1CO1 (stereo not given)
inactive: Potency [1] | outcome [2] | Potency [3] | outcome [4] | outcome [5] | Potency [6] | Potency [7] | outcome [8] | Potency [9] | outcome [10] | outcome [11] | outcome [12] | caspase-3 activation [13] 0.815% [at 91.7 µM, primary cells freshly taken from rat, solvent-only wells 0%, staurosporine 100%] | Potency [14]

COC1=CC(=O)O[C@@H](/C=C/c2ccccc2)C1
inactive: Potency [1] | outcome [2] | Potency [3] | outcome [4] | outcome [5] | Potency [6] | Potency [7] | outcome [8] | Potency [9] | outcome [10] | outcome [11] | outcome [12] | caspase-3 activation [13] -6.32% | Potency [14]

c1cc2c(c(NC3=NCCN3)c1)CCCC2
inactive: Potency [15]

CN1CCc2cc(O)cc3c2[C@H]1Cc1ccc(O)c(O)c1-3
inactive: Potency [15]

Clc1ccccc1Cl
inactive: Potency [1] | outcome [2] | Potency [3] | outcome [4] | outcome [5] | Potency [6] | Potency [7] | outcome [8] | Potency [9] | outcome [10] | outcome [11] | outcome [12] | caspase-3 activation [13] 5.14% [at 91.7 µM, primary cells freshly taken from rat, solvent-only wells 0%, staurosporine 100%] | Potency [14]

O=S(=O)(O)c1cc(O)ccc1O
inactive: Potency [15]

C[C@]12CCC(=O)C[C@@H]1CC[C@@H]1[C@@H]2CC[C@]2(C)[C@@H](O)CC[C@@H]12
inactive: Potency [1] | outcome [2] | Potency [3] | outcome [4] | outcome [5] | Potency [6] | Potency [7] | outcome [8] | Potency [9] | outcome [10] | outcome [11] | outcome [12] | caspase-3 activation [13] 0.8% | outcome [16]

Oc1cc(Cl)c(Cl)cc1Cl
inactive: Potency [1] | outcome [2] | Potency [3] | outcome [4] | outcome [5] | Potency [6] | Potency [7] | outcome [8] | Potency [9] | outcome [10] | outcome [11] | outcome [12] | caspase-3 activation [13] 4.35% | Potency [14]

C=CCN=C=S
inactive: Potency [1] | outcome [2] | Potency [3] | outcome [4] | outcome [5] | Potency [6] | Potency [7] | outcome [8] | Potency [9] | outcome [10] | outcome [11] | outcome [12] | caspase-3 activation [13] -1.14% [at 91.7 µM, primary cells freshly taken from rat, solvent-only wells 0%, staurosporine 100%] | outcome [16]

CN(N=O)c1cc(O)ccc1O
inactive: Potency [15]

CCOC(=O)c1ccccc1C(=O)OCC
inactive: Potency [1] | outcome [2] | Potency [3] | outcome [4] | outcome [5] | Potency [6] | Potency [7] | outcome [8] | Potency [9] | outcome [10] | outcome [11] | outcome [12] | caspase-3 activation [13] 7.7% and 0.83% | Potency [14]

O=CC=O
inactive: Potency [1] | outcome [2] | Potency [3] | outcome [4] | outcome [5] | Potency [6] | Potency [7] | outcome [8] | Potency [9] | outcome [10] | outcome [11] | outcome [12] | caspase-3 activation [13] -5.02% [at 91.7 µM, primary cells freshly taken from rat, solvent-only wells 0%, staurosporine 100%] | Potency [14]

CCCN1CCc2cc(O)cc3c2[C@H]1Cc1ccc(O)c(O)c1-3
inactive: Potency [15]

CCCCCCC(C)(C)c1ccc([C@@H]2C[C@H](O)CC[C@H]2CCCO)c(O)c1
inactive: Potency [15]

O=C/C=C/c1ccccc1
inactive: Potency [1] | outcome [2] | Potency [3] | outcome [4] | outcome [5] | Potency [6] | Potency [7] | outcome [8] | Potency [9] | outcome [10] | outcome [11] | outcome [12] | caspase-3 activation [13] 0.729% and 4.55% | Potency [14]

S=C=S
inactive: Potency [1] | outcome [2] | Potency [3] | outcome [4] | outcome [5] | Potency [6] | Potency [7] | outcome [8] | Potency [9] | outcome [10] | outcome [11] | outcome [12] | caspase-3 activation [13] 4.15% [at 91.7 µM, primary cells freshly taken from rat, solvent-only wells 0%, staurosporine 100%] | Potency [14]
